Among all 310,000 compounds or so, about 14,000 (4.5%) showed an effect of 50% or more. The effect is printed as a negative number. The entries come from a sample that favours strong results as a whole.
target: human ether-à-go-go-related gene (hERG) potassium channel (human, UniProt Q12809); experiment: primary screen, population patch clamp on CHO cells stably expressing hERG; higher = less effect of the substance
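Further: peak tail current of the secondary pulse compared with the same well before compound.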

human ether-à-go-go-related gene (hERG) potassium channel, sequence (Q12809 whole entry, looked up): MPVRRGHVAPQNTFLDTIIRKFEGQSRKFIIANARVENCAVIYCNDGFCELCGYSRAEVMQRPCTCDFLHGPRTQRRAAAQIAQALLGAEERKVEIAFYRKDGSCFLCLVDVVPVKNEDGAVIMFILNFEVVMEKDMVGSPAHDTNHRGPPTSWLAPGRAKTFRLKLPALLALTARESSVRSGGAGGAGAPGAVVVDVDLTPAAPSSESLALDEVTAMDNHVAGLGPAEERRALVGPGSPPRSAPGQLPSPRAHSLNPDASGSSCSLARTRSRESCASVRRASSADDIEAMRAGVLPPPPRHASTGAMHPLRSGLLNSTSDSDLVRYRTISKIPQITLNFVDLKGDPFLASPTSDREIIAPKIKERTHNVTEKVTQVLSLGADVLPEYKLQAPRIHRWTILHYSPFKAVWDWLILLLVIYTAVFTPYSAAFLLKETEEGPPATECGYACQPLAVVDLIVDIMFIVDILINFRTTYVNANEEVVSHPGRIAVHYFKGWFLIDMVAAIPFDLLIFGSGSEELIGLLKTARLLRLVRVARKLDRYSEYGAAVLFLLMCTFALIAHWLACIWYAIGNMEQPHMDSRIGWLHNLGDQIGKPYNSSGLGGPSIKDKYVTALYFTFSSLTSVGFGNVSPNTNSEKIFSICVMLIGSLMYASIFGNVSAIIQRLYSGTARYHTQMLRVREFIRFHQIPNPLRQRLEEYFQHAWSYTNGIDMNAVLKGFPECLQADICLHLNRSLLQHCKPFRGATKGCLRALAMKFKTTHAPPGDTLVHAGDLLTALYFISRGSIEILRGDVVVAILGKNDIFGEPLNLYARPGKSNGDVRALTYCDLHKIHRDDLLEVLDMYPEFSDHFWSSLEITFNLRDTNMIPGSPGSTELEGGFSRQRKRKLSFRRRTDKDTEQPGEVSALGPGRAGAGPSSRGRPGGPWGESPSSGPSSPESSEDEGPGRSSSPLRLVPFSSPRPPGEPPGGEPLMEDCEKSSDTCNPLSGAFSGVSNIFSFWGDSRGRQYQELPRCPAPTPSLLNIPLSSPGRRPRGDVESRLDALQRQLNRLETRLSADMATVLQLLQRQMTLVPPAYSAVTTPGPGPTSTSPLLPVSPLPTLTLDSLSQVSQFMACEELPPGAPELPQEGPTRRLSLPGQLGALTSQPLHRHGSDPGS

SMILES	hERG current change (%, negative = inhibition) at 10uM [%]
COc1ccc(NC(=O)c2cn(CCC#N)nc2-c2ccc([N+](=O)[O-])cc2)cc1	2.58
Cc1ccc(S(=O)(=O)N2CCOCC2)cc1C(=O)Nc1ccc2c(c1)CCC2	-10.6
CN(C)c1nc2c(c(=O)[nH]c(=O)n2C)n1CCCc1ccccc1	-19.1
O=[N+]([O-])c1cc(Cl)ccc1NCCc1ccccn1	-16.8
COc1ccc2c(CC(=O)OCC(=O)Nc3ccccc3[N+](=O)[O-])coc2c1	19.4
O=C(NCCN1CCOCC1)c1ccccc1-c1ccccc1	0.439
CCN(CC)CCCNC(=O)c1ccc(N2CCCCC2)c(NS(=O)(=O)c2ccc(C)cc2)c1	-69.2
COc1cccc(NC(=S)N2CCN(C/C=C/c3ccccc3)CC2)c1	-44.7
CC(=O)Nc1ccc(NC(=O)c2cc(=O)c3ccc(C)cc3o2)cc1	17.4
CCN(CC(=O)Nc1ccc(Br)c(C)c1)CC(=O)NC(C)C	-4.86
COc1ccc(-c2cc3ccccc3[nH]2)cc1	7.8
Cc1ccc(NC(=S)N(CCN2CCCCC2)Cc2ccco2)cc1Cl	-51.1
COc1cccc(NC(=O)c2ccc(OC(F)(F)F)cc2)c1	1.07
C=CCn1c(SCC(=O)Nc2c(C)cccc2C)nnc1-c1cnccn1	-2.77
Cc1ccc(NS(=O)(=O)c2c(C)nc3sccn3c2=O)c(C)c1	-15.2
CCN(CC(=O)Nc1ccc(NC(C)=O)cc1)C(=O)/C=C/c1ccc2c(c1)OCO2	0.823
Cc1cc(NS(=O)(=O)c2ccc(NC(=O)c3ccc(Cl)cc3Cl)cc2)no1	24.4
Cc1cc(NC(=O)COC(=O)CC2CCCC2)c([N+](=O)[O-])cc1C	9.34
Cc1cc(OCc2cc(C(=O)N(C)CC3CCOCC3)no2)cc(C)c1Cl	-69
Cc1ccc(Cl)cc1NC(=S)N(CCCN1CCN(C)CC1)Cc1cccs1	-61.7
CC1(C)CC(=O)C=C(c2ccc(I)cc2)C1	-2.72
COc1ccc(OCCn2c(N)nc3ccccc32)cc1	-67.4

SMILES	hERG current change (%, negative = inhibition) at 10uM [%]
Cc1ccc(-c2c(C#N)c(N)nc3c2CCCCC3)o1	-5.84
CCOC(=O)c1nn(-c2ccc(C)cc2)c(=O)cc1OCC(=O)Nc1cccc(OC)c1	1.6
COCCn1c(N)c(N(Cc2ccccc2)C(=O)c2ccc(-c3ccc(Cl)cc3)o2)c(=O)[nH]c1=O	-45.5
O=C(CSc1ncnc2[nH]ncc12)Nc1nc(-c2ccc(F)c(F)c2)cs1	44.7
C=CCn1c(SCC(=O)Nc2cccc(C)c2)nnc1-c1cnccn1	-71.9
COc1ccc(C(=O)OCCc2sc[n+](CC(=O)c3ccccc3)c2C)cc1.[Br-]	-48.9
O=C(Nc1ccc(N2CCOCC2)c(Cl)c1)c1cc(F)c(F)cc1Cl	-20.9
Cc1ccc(NC(=O)C(C)SCc2nc3sc(C)c(C)c3c(=O)[nH]2)nc1 (centres unmarked)	-10.7
CN(C)N1C(=O)CC(N2CCCCC2)C1=O (centres unmarked)	6.08
CCOC(=O)CNc1c(-c2ccc(O)cc2)nc2ccc(Cl)cn12.Cl	-39.7
Cc1cc(/C(=N/O)C(C)(C)NO)ccc1Cl	5.73
Cc1ccc(OC(C)C(=O)Nc2cc(C)on2)cc1 (centres unmarked)	2.53
Cc1ccc(S(=O)(=O)N2CCN(C(=O)COc3ccc(C)nc3[N+](=O)[O-])CC2)c(C)c1	-61
O=C(c1cc(-c2cccnc2)nc2ccc(Cl)cc12)N1CCN(S(=O)(=O)c2cccs2)CC1	-4.28
CCOC(=O)C1(Cc2ccccc2)CCN(Cc2cccc3nccnc23)CC1	-59.9
CC(C)OC(=O)c1c(N)n(CC2CCCO2)c2nc3ccccc3nc12 (centres unmarked)	-29.3
O=C(COc1ccccc1F)NC1CC1	0.681
O=C(CN1CCN(c2ncc(C(F)(F)F)cc2Cl)CC1)NC(=O)NCc1ccccc1	4.2
CCC1=NN(C(=O)Cc2ccc([N+](=O)[O-])cc2)C(O)(c2ccncc2)C1 (centres unmarked)	-11.9
COc1ccc(OC)c(N=c2oc3cc(O)ccc3cc2C(N)=O)c1	3.97
Cc1ccc(S(=O)(=O)NCCC(=O)NCC(c2ccc(F)cc2)N2CCOCC2)cc1 (centres unmarked)	-5.84
CCCNC(=O)NC(=O)COC(=O)c1cccc(NS(=O)(=O)c2ccc(F)c(F)c2)c1	-12

SMILES	hERG current change (%, negative = inhibition) at 10uM [%]
COc1ccc(N2CCN(C(=O)C(=O)c3c(C)n(C)c4ccccc34)CC2)cc1	10.4
CCOC(=O)C1CCN(CCCSc2ccc(Cl)cc2)CC1.Cl	-72.7
CCOC(=O)c1cnc2ccc(C)cc2c1NCCN1CCOCC1.Cl	-65.7
O=C(C(=O)N1CCCC1)c1c[nH]c2ccccc12	7.14
Cc1cccn2c(=O)c3cc(C(N)=S)c(=N)n(CCCOC(C)C)c3nc12	-78.2
CCOC(=O)c1sc(NC(=O)CCCn2nc([N+](=O)[O-])c(Cl)c2C)c(C(=O)OCC)c1C	-3.72
O=C(N/N=C/C(Br)=C/c1ccccc1)c1ccncc1	0.715
O=C(NCC(=O)N1CCN(C(c2ccccc2)c2ccccc2)CC1)c1ccc(Br)o1	8.38
COc1ccc(CNC(=O)C2CCCN(c3nccc(C)n3)C2)cc1 (centres unmarked)	-0.849
O=C(c1cccc(Cl)c1)C1CCCN(Cc2cccc3cnccc23)C1 (centres unmarked)	-32.7
Cc1ccc(S(=O)(=O)Nc2cc(C(=O)NCCN(C)C)ccc2N2CCCC2)cc1	-6.83
CCCCC1CCCOC(C(=O)NCCNCCO)(C(F)(F)F)C1 (centres unmarked)	6.03
CC1(C(=O)CSc2nc3ccccc3[nH]2)CCC(=O)O1 (centres unmarked)	-70.8
O=C(Nc1ccc(F)cc1F)N1CCCN(c2ccc(C(F)(F)F)cn2)CC1	-12.4
O=C(Nc1cccc(Cl)c1)c1nc[nH]c1C(=O)N1CCc2ccccc2C1	-15.6
CCOc1ccc(N2CC(C(=O)Nc3ccccc3C(=O)NC3CC3)CC2=O)cc1 (centres unmarked)	-76.7
COC(=O)c1ccc(-c2nc(CN3CCCN(C(=O)c4ccco4)CC3)c(C)o2)cc1	-41.4
Cc1ccc(/C=C/C(=O)N2CCN(c3ccc(F)cc3)CC2)o1	-15.8
COC(=O)Cn1cc(/C=C/c2cc[n+](C)cc2)c2ccccc21.[I-]	5.7
COc1ccccc1/C=C/CN1CCCC(CO)(CCc2ccccc2)C1 (centres unmarked)	-74.7
CCn1c(SCC(=O)Nc2oc(-c3ccccc3)c(-c3ccccc3)c2C#N)nnc1-c1cc(OC)cc(OC)c1	-5.33

From paper PMC4336329 (PLoS ONE, 2015)
